From PubChem BioAssay (NCI) come the findings set out here.

The panel holds about 83,000 compounds, 20% with a hit somewhere; the sample as a whole holds those more often.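 Values shown are percent growth following 48 h exposure of cells in 96-well plates to a single concentration of compound; below 10 was considered active.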 A number with no mark means an inactive call. The source made the active and inactive calls.

This test has as its system K-562 leukemia. Briefly: NCI-60 one-dose screen, 48 h (100 = growth as untreated, 0 = no growth, -100 = all killed). Particulars: 10 µM unless noted.
`N#C/C(=C\c1ccc(-c2ccc(Cl)c(Cl)c2)o1)c1nc(-c2ccco2)cs1`: the growth was 113%. For `CC(C)C1=C[C@@]23CC[C@@H]4[C@](C)(CCC[C@@]4(C)C(=O)N4CCCNCC4)[C@H]2C[C@@H]1[C@H]1C(=O)CCC(=O)[C@H]13` the value was 93.5%; for `COc1ccc(CCNc2nc(SC)nc(-c3cccc([N+](=O)[O-])c3)c2C#N)cc1OC`, 92.1%; for `Cc1cc(NS(=O)(=O)c2ccc(-c3cnc(C4CC4)o3)cc2)ccc1Cl`, 10.2%. The same measure for `COc1ccc(-c2cc(C(=O)N=Nc3c(O)[nH]c4ccc(Br)cc34)no2)cc1`: 96.5%. Consider `CCCOc1cc2ccccc2cc1C(=O)Nc1nc(NC)c2c(ccc3nccc32)[nH]1`, for which the growth was -54.3% (active).

For `CCCCN(CCCC)CCCn1c(-c2ccccc2)ccc1-c1ccccc1`, the growth is 52.2%. Take `Cc1nc2ccccc2n1C(=O)C[C@@H]1NC(=S)NC1=O`: the growth is 107%. For `N#CCCN=Nc1c(O)[nH]c2ccc([N+](=O)[O-])cc12` the value was 105%. The same measure for `Cc1cc(N2CCOCC2)nc(NCc2cc(Nc3ccnc4cc(Cl)ccc34)ccc2F)n1`: -4.96% (active); for `Nc1n[nH]c2ccc([C@@H]3Nc4cc5c(cc4[C@H]4C6CCC(C6)[C@@H]34)C(=O)NC5)cc12` (stereo partly drawn): 7.25% (active); for `c1ccc(-c2c(-c3ccccc3)[n+](Cc3ccc4ccccc4c3)c(-c3ccc(-c4nc5ccccc5s4)cc3)n2Cc2ccc3ccccc3c2)cc1`: -25.2% (active). Turning to `C=CC(=O)Nc1cccc(-c2nc(SC)nc(NCc3ccccc3)c2C#N)c1`, the growth was 60%. The same measure for `CCCOc1ccc2nc(NC(=O)OC)[nH]c2c1`: 16.1%. The same measure for `COc1cccc(/C=C2\Oc3cc(OCCN4CCCC4)ccc3C2=O)c1`: -26.9% (active); for `COc1ccc(/C=C2\Oc3cc(OCCCCN4CCCC4)ccc3C2=O)cc1`: -40.3% (active); for `COc1cccc(-c2nn(C(C)(C)C)cc2-c2ccnc(NCCCNS(=O)(=O)c3cccc4ccccc34)c2)c1`: 104%. The same measure for `COc1cccc(-c2nc3sccn3c2-c2ccnc(NCCCNS(=O)(=O)c3c(Cl)cccc3Cl)c2)c1`: 30.9%; for `O=C1c2cc3c(cc2-c2c1c1cc(F)c(F)cc1c(=O)n2CCCn1ccnc1)OCO3`: 8.61% (active); for `O=C(/C=C/c1cccc(Cl)c1)c1ccc(O)c(CN2CCN(c3cc4c(cc3F)c(=O)c(C(=O)O)cn4C3CC3)CC2)c1`: 20.4%. For the molecule `CCCn1c(=O)[nH]c(N)c([C@H]2c3ccccc3Oc3[nH]c(=O)n(CCC)c(=O)c32)c1=O`, the growth was 52.6%.

For the molecule `N#CCCN=Nc1c(O)[nH]c2ccc(F)cc12`, the growth was 119%. The same measure for `COc1ccc(-c2n[nH]nc2-c2csc3ccccc23)cc1OC`: 9.48% (active); for `COc1cc(/C=C/c2cc(O)c3cc(C(C)=O)c(=O)oc3c2)cc2c1O[C@]1(C)CC[C@@H](O)C(C)(C)[C@H]1C2`: 17.2%. The same measure for `O=C(N=Nc1c(O)[nH]c2ccc(Br)cc12)c1cc(-c2ccccc2)on1`: 109%; for `CSc1nc(NCc2ccccc2)c(C#N)c(-c2cccc([N+](=O)[O-])c2)n1`: 90.7%. For `O=S(=O)(Nc1ccc(Cl)c(F)c1)c1ccc(-c2cnc(C3CC3)o2)cc1` the value was 12.3%; for `CC1(C)CC[C@]2(C(=O)Nc3ccccn3)CC[C@]3(C)C(=CC[C@@H]4[C@@]5(C)C/C(=C/c6cccnc6)C(=O)C(C)(C)[C@@H]5CC[C@]43C)[C@H]2C1`, 18.7%. As to `O=S(=O)(Nc1ccc(Br)c(Cl)c1)c1ccc(-c2cnc(C3CC3)o2)cc1`, the growth was 10.2%.

On to `C=C(C)[C@@H]1CC[C@]2(C(N)=O)CC[C@]3(C)[C@H](CC[C@@H]4[C@@]5(C)C/C(=C/c6ccco6)C(=O)C(C)(C)[C@@H]5CC[C@]43C)[C@@H]12`, for which the growth is 80.1%.

Regarding `Cc1nc2c3c(-c4ccccc4)c(-c4ccccc4)oc3ncn2n1`, the growth was 94.3%. The same measure for `COc1cccc(-c2nn(C(C)(C)C)cc2-c2ccnc(NCCCNS(=O)(=O)c3ccc(C)cc3)c2)c1`: 101%; for `COc1ccc(-c2nc3ccc(-c4nc5ccc(N6CCN(c7ccc(F)cc7)CC6)cc5[nH]4)cc3[nH]2)cc1OC`: 17.7%; for `O=C1NC(=S)NC(=O)C1CC(=O)n1c(-c2ccccc2)nc2ccccc21`: 98.6%.

For the molecule `CSc1nc(NCCN2CCOCC2)c(C#N)c(-c2cccc([N+](=O)[O-])c2)n1`, the growth is 100%.

`N#Cc1c(-c2ccc(Cl)cc2)nc(N=Nc2c(O)[nH]c3ccc(Cl)cc23)nc1N1CCOCC1`: the growth is 116%.

On to `Cc1ccc(NS(=O)(=O)c2ccc(-c3cnc(C4CC4)o3)cc2)cc1C`, for which the growth is 9.36% (active). For `Oc1ccccc1-c1nnc(CNc2ccc(Cl)cc2)o1` the value was 13.1%.
